Results on ten compounds are retold here after PubChem BioAssay AID2061319 (National Center for Advancing Translational Sciences (NCATS), 2025).

Molecules are shown by their SMILES. Results filed as inconclusive are left out. Active and inactive are the calls of the source. Calls follow the shape of the dose curve; as a rule, active = well fitted inhibition curve with a large enough effect; inconclusive = small, poorly fitted or top-dose-only effect; inactive = flat fitted curve, though single readings scatter. Square brackets hold non-standard residues; d marks the D form. Peptide text beside a SMILES is read from it. Dolaproine = CO[C@@H]([C@@H]1CCCN1)[C@@H](C)C(=O)O; Dil = CC[C@H](C)[C@H](NC)[C@@H](CC(=O)O)OC; NMeV = CN[C@H](C(=O)O)C(C)C

The test is described as follows: Identification of antibody-drug conjugate (ADC) payloads which are substrates of ATP-binding cassette drug efflux transporters: ABCG2-H460-MX20 cell line with Ko143. As to conditions: H460-MX20 (ABCG2) + Ko143, CellTiter-Glo viability, 48 h; series mostly up to 28.7 µM. The text has this: Antibody-drug conjugates (ADCs) feature an antibody recognizing a specific protein joined to a potent toxic payload. Numerous antibody-drug conjugates have received FDA approval; however, clinical resistance arises. Resistance mechanisms include decreased expression or mutation of the antibody target, impaired payload release, or increased expression of ATP-binding cassette (ABC) efflux transporters associated with multidrug resistance. We therefore sought to characterize the interaction of ABC multidrug transporters with ADC payloads. We performed a high-throughput screen with 27 common ADC payloads using cells lines expressing ABC transporters P-glycoprotein (P-gp, encoded by ABCB1) or ABCG2 (encoded by ABCG2). Confirmatory assays were also performed using cells transfected to express P-gp, ABCG2, or MRP1 (encoded by ABCC1). Several commonly used ADC payloads were substrates of P-gp, including calicheamicin gamma1, monomethyl auristatin E, DM1, and DM4. All the pyrrolobenzodiazepines tested - SJG136, SGD-1882, SG2057, and SG3199 - were substrates of P-gp, ABCG2, and MRP1. […] These findings highlight the risk of transporter-mediated resistance with certain ADC payloads and underscore the importance of selecting payloads that evade ABC transporter recognition in future ADC development.
HEK-293 cells were transfected with empty vector (pcDNA) or vector containing the human ABCB1 (MDR-19), ABCG2 (R-5), or ABCC1 gene (MRP1) and were maintained in EMEM with 2 mg/mL G418 added to maintain transporter expression. The HeLa derivative KB-3-1 and the P-gp overexpressing KB-8-5-11 subline were maintained in DMEM; KB-8-5-11 additionally received 100 ng/mL colchicine. H460 parental cells were obtained from the Division of Cancer Treatment and Diagnosis Tumor Repository, National Cancer Institute at Frederick, MD and were cultured in RPMI. The ABCG2 expressing subline H460 MX20 was generated by selecting H460 cells in 20 nM mitoxantrone. Media in all cases was supplemented with 10% FBS and 1% penicillin-streptomycin. We explored 27 common ADC payloads, in two orthogonal, paired cell line sets-a drug selected and transfected set for each transporter--to identify substrates of the ABC transporters P-gp and ABCG2. Compounds were sourced from Levena Biopharma (San Diego, CA), Selleck Chem (Houston, TX), ChemieTek (Indianapolis, IN), or Microsource Discovery Systems (Gaylordsville, CT). Screening was performed as previously described. Briefly, cells were plated at a density of 500 cells/well in 1536 well plates with compounds added using a 1536-head pin tool (Kalypsys, San Diego CA). Cells were incubated with cytotoxic drugs and processed with CellTiter Glo reagent (Promega, Madison, WI) to determine viability after 48 hours. P-gp substrates were identified by comparing compound activity between paired sets of low-expressing (sensitive) and over-expressing (resistant) cell lines.
In general terms: ATP-based viability assays read luminescence as a measure of living cells.
Consider `CN(C)CCOc1ccc2[nH]c(C(=O)N3C[C@@H](CCl)c4c3cc(O)c3ccccc43)cc2c1`, for which the Potency is 0.5 nM (active).

`CCN(C(C)=O)[C@H]1CO[C@@H](O[C@H]2[C@H](O[C@H]3C#C/C=C\C#C[C@]4(O)CC(=O)C(NC(=O)OC)=C3/C4=C\CSSSC)O[C@H](C)[C@@H](NO[C@H]3C[C@H](O)[C@H](SC(=O)c4c(C)c(I)c(O[C@@H]5O[C@@H](C)[C@H](O)[C@@H](OC)[C@H]5O)c(OC)c4OC)[C@@H](C)O3)[C@@H]2O)C[C@@H]1OC`: the Potency is 13.4 nM (active). For `COc1cccc2c1C(=O)c1c(O)c3c(c(O)c1C2=O)C[C@@](O)(C(=O)CO)C[C@@H]3O[C@H]1C[C@H](N)[C@H](O)[C@H](C)O1`, the Potency was 598 nM (active). Next, `CC[C@H](C)[C@@H]([C@@H](CC(=O)N1CCC[C@H]1[C@H](OC)[C@@H](C)C(=O)N[C@@H](Cc1ccccc1)C(=O)O)OC)N(C)C(=O)[C@@H](NC(=O)[C@@H](NC)C(C)C)C(C)C` (H-[NMeV]V[Dil][Dolaproine]F-OH): 15000 nM (active). As for `CCc1c2c(nc3ccc(O)cc13)-c1cc3c(c(=O)n1C2)COC(=O)[C@]3(O)CC`, the Potency is 150 nM (active). Consider `CC[C@H](C)[C@@H]([C@H](N)CC(=O)N1CCC[C@H]1[C@H](OC)[C@@H](C)C(=O)N[C@@H](Cc1ccccc1)c1nccs1)N(C)C(=O)[C@@H](NC(=O)[C@@H](NC)C(C)C)C(C)C`, for which the Potency result was “inactive”.

As to `COC(=O)c1cc2c3c(cc(O)c2[nH]1)N(C(=O)c1cc2cc(OC)c(OC)c(OC)c2[nH]1)CC3CCl` (stereo not given), the Potency is 0.8 nM (active).

Turning to `CCN[C@H]1CO[C@@H](O[C@H]2[C@H](O[C@H]3C#C/C=C\C#C[C@]4(O)CC(=O)C(NC(=O)OC)=C3/C4=C\CSSSC)O[C@H](C)[C@@H](NO[C@H]3C[C@H](O)[C@H](SC(=O)c4c(C)c(I)c(O[C@@H]5O[C@@H](C)[C@H](O)[C@@H](OC)[C@H]5O)c(OC)c4OC)[C@@H](C)O3)[C@@H]2O)C[C@@H]1OC`, the Potency is 3.8 nM (active). Under `CC(C)(C)OC(=O)Nc1ccc2[nH]c(C(=O)N3C[C@@H](CCl)c4c3cc(O)c3ccccc43)cc2c1` stands 6.7 nM (active); under `COc1cccc2c1C(=O)c1c(O)c3c(c(O)c1C2=O)C[C@@](O)(C(=O)CO)C[C@@H]3O[C@H]1C[C@H]2[C@H](O[C@@H]3[C@@H](OC)OCCN32)[C@H](C)O1`, 0.2 nM (active).
